The values below come from PubChem BioAssay (Tox21).

The nature of test [1]: Nuclear factor erythroid 2-related factor 2/antioxidant responsive element (Nrf2/ARE) small molecule agonists: qHTS cell viability counter screen in human keratinocytes (AID 1919968; active = well fitted curve in the direction sought with a large enough effect in the repeat runs; an effect the other way counts as inactive or inconclusive; also: nearly all actives have a fitted effect of over 55% in size; also: potency is read from the fitted curve at half-maximal effect). A digest of the protocol:
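Parallel cytotoxicity read: KeratinoSens HaCaT cells, compound treatment 23 h, viability by CellTiter-Fluor fluorescence 1 h post-reagent.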

Test [2] can be described thus: Nuclear factor erythroid 2-related factor 2/antioxidant responsive element (Nrf2/ARE) small molecule agonists: luciferase reporter gene qHTS assay in human keratinocytes (AID 1919969). Also: nearly all actives have a fitted effect of over 35% in size. Also: potency is read from the fitted curve at half-maximal effect.
The target of test [3] is Gonadotropin-releasing hormone receptor (Homo sapiens) (UniProt P30968). The experiment in a line: Human gonadotropin-releasing hormone receptor (GnRHR) small molecule agonists, calcium flux assay in GnRHR-HEK293 cells (AID 1920063). Also: nearly all actives have a fitted effect of over 35% in size. Also: potency is read from the fitted curve at half-maximal effect. In a few lines:
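Calcium flux, agonist mode, human GnRHR stably integrated in HEK293; dye 1 h at 37 C before compound; Ex/Em=480/540 kinetic read, 3 min; 15 concentrations, triplicate.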

Test [4] is described as follows: G protein-coupled receptor (GPCR) small molecule agonists, calcium flux assay: HEK293 wild type cell line counter screen (AID 1920065). A digest of the protocol: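 Non-specific calcium responders were flagged by adding DMSO-dissolved compounds to dye-loaded cells and reading 480/540 nm fluorescence each second for 3 min; ATP served as positive control.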
The nature of test [5]: p53 small molecule agonists, cell-based qHTS assay with human liver microsomes (AID 1963577). Also: potency is read from the fitted curve at half-maximal effect. In a few lines: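 In this qHTS, p53 response-element beta-lactamase cells receive test compound together with a microsome/NADPH activating system (0.5 mg/mL final each) and are incubated 16 h at 37 C before LiveBLAzer fluorescence detection.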
The nature of test [6]: p53 small molecule agonists, cell-based qHTS assay with rat liver microsomes (AID 1963578). A digest of the protocol:
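Agonist mode in p53RE-bla reporter cells, with compounds co-incubated 16 h at 37 C alongside 0.5 mg/mL rat liver microsomes and 0.5 mg/mL NADPH (final), followed by a 2 h LiveBLAzer detection step.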

Test [7] is described as follows: p53 small molecule agonists, cell-based qHTS assay with rat liver microsomes: qHTS cell viability counter screen (AID 1963580). Also: nearly all actives have a fitted effect of over 45% in size. Also: potency is read from the fitted curve at half-maximal effect. In a few lines: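 Counter screen for cytotoxicity under metabolic activation: rat liver microsomes and NADPH, 0.5 mg/mL final each, added with compounds to p53RE-bla HCT-116 cells; 16 h at 37 C, then ATP luminescence read.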
The nature of test [8]: p53 small molecule agonists, cell-based qHTS assay (AID 1963582; active = well fitted activation curve with a large enough effect in the signal ratio in the repeat runs, not every such curve was filed as active; the % refers to the signal ratio). A digest of the protocol: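 Beta-lactamase reporter cells (p53RE-bla) treated with compounds for 16 h at 37 C; FRET substrate, 2 h, room temperature; fluorescence intensity.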
For test [9], the target named is 5-hydroxytryptamine receptor 2A (Homo sapiens) (UniProt P28223). The experiment in a line: 5-hydroxytryptamine receptor 2A (HTR2A) small molecule antagonists, cell-based qHTS assay (AID 1963586). Also: nearly all actives have a fitted effect of over 45% in size. Also: potency is read from the fitted curve at half-maximal effect. A digest of the protocol:
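CHO cells stably expressing human HTR2A were plated for 18 h at 37 C, then loaded with calcium dye for 1 h. Compounds were preincubated 5 min at room temperature before DOI (4 nM solution) was added. Kinetic fluorescence was read for 3 min.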

Test [10] shares this target. Kind of test: 5-hydroxytryptamine receptor 2A (HTR2A) small molecule agonists, cell-based qHTS assay (AID 1963587). Also: nearly all actives have a fitted effect of over 30% in size. Also: potency is read from the fitted curve at half-maximal effect. A digest of the protocol: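 HTR2A-CHO cells, plated 18 h at 37 C/5% CO2, dye-loaded 1 h at 37 C; compounds in DMSO added by pin tool (agonist mode). Intracellular calcium flux read as kinetic fluorescence on FDSS over 2 min at 1 s intervals.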
Test [11] addresses Muscarinic acetylcholine receptor M1 (Homo sapiens) (UniProt P11229). The experiment in a line: Cholinergic receptor muscarinic 1 (CHRM1) small molecule agonists, cell-based qHTS assay (AID 1963589). Also: nearly all actives have a fitted effect of over 35% in size. Also: potency is read from the fitted curve at half-maximal effect. In a few lines:
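qHTS, 15-point titration, 3 independent runs: compounds pin-transferred onto dye-loaded CHRM1-CHO cells (human M1), calcium fluorescence followed every second to detect agonism.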

Test [12] in a line: cAMP Responsive Elements (CRE) small molecule antagonists, cell-based qHTS assay (AID 1963591; active = well fitted inhibition curve with a large enough effect in the signal ratio in the repeat runs, not every such curve was filed as active; the % refers to the signal ratio). A digest of the protocol:
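Fluorescence intensity from cleaved LiveBLAzer B/G substrate (2 h, room temperature) quantified CRE-bla activity in HEK 293T cells exposed 3 h to compound with 0.25 uM final NKH477.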

Test [13] addresses Beta-2 adrenergic receptor (Homo sapiens) (UniProt P07550). Kind of test: Adrenergic beta2 receptor (ADRB2) small molecule antagonists, cell-based qHTS assay (AID 1963592). Also: series mostly up to about 92 µM; nearly all actives have a fitted effect of over 50% in size. In a few lines:
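Assay format: CHO-ADRB2 cells, 18-20hr seeding at 37C/5% CO2, then compound plus 1nM isoproterenol agonist mix for 0.5hr RT. Homogeneous time-resolved fluorescence cAMP detection after 1hr, expressed as 665/615 nm ratio.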

Test [14] concerns the target D(2) dopamine receptor (Homo sapiens) (UniProt P14416). Kind of test: Dopamine D2 receptor (DRD2) small molecule agonists, cell-based qHTS assay (AID 1963594). Also: nearly all actives have a fitted effect of over 35% in size. In a few lines:
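HEK293 cells stably expressing DRD2 were cultured 24 h at 37 C, then given Ro20-1724 (0.1 mM final) and compounds for 10 min at room temperature. NKH477 (200nM) was then added for 30 min. cAMP was read by HTRF.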

Test [15] has the same target. Kind of test: Dopamine D2 receptor (DRD2) small molecule antagonists, cell-based qHTS assay (AID 1963595; active = well fitted inhibition curve with a large enough effect in the signal ratio in the repeat runs, with a control signal flat; the % refers to the signal ratio; also: potency is read from the fitted curve at half-maximal effect). In a few lines: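 HEK293 cells stably expressing DRD2 were preincubated with 0.1 mM Ro20-1724, then with compound for 10 min at room temperature. Cells were stimulated with 200 nM NKH477 plus 12 nM quinpirole for 30 min, and cAMP was read by HTRF.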
Test [16] in a line: p53 small molecule agonists, cell-based qHTS assay with human liver microsomes: qHTS cell viability counter screen (AID 1963579). Also: nearly all actives have a fitted effect of over 45% in size. Also: potency is read from the fitted curve at half-maximal effect. In a few lines: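 Metabolically activated exposure: compounds, human liver microsomes and NADPH (0.5 mg/mL final apiece) were added to p53RE-bla cells seeded 5 h earlier, left 16 h at 37 C, and then assessed for viability by CellTiter-Glo luminescence.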

For test [17], the target named is Muscarinic acetylcholine receptor M1 (Homo sapiens) (UniProt P11229). Kind of test: Cholinergic receptor muscarinic 1 (CHRM1) small molecule antagonists, cell-based qHTS assay (AID 1963588). Also: nearly all actives have a fitted effect of over 40% in size. A digest of the protocol:
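Compounds were tested at 15 concentrations in three independent runs. Dye-loaded CHRM1-CHO cells were exposed 5 min at room temperature before stimulation by acetylcholine added at 50nM. Intracellular calcium was read kinetically on FDSS for 3 min.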

The nature of test [18]: cAMP Responsive Elements (CRE) small molecule agonists, cell-based qHTS assay (AID 1963590). In a few lines:
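Quantitative HTS for CRE agonists: HEK 293T CRE-bla cells, overnight plating, 3 h compound incubation at 37 C/5% CO2, then 2 h room-temperature LiveBLAzer B/G FRET substrate loading.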

Test [19] deals with KiSS-1 receptor (Homo sapiens) (UniProt Q969F8). The experiment in a line: Human kisspeptin (KISS1R) small molecule agonists, calcium flux assay in KISS1R-HEK293 cells (AID 1920064; active = well fitted curve in the direction sought with a large enough effect in the repeat runs; an effect the other way counts as inactive or inconclusive; also: potency is read from the fitted curve at half-maximal effect). In a few lines:
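Triplicate 15-concentration series were applied to dye-loaded human KISS1R HEK293 cells, and agonist-evoked calcium fluorescence was captured for 3 min.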

A short description of test [20]: p53 small molecule agonists, cell-based qHTS assay: qHTS cell viability counter screen (AID 1963581). Also: nearly all actives have a fitted effect of over 45% in size. Also: potency is read from the fitted curve at half-maximal effect. A digest of the protocol:
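Multiplexed with the reporter read, a CellTiter-Glo step (30 min, room temperature) gauges ATP-based viability of HCT-116 p53RE-bla cells after 16 h compound incubation at 37 C.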

Results filed as inconclusive are left out. Calls of active or inactive are those of the source. Unless noted, calls follow the shape of the full dose curve.

Chain of Muscarinic acetylcholine receptor M1 (Homo sapiens) (P11229 whole entry, looked up): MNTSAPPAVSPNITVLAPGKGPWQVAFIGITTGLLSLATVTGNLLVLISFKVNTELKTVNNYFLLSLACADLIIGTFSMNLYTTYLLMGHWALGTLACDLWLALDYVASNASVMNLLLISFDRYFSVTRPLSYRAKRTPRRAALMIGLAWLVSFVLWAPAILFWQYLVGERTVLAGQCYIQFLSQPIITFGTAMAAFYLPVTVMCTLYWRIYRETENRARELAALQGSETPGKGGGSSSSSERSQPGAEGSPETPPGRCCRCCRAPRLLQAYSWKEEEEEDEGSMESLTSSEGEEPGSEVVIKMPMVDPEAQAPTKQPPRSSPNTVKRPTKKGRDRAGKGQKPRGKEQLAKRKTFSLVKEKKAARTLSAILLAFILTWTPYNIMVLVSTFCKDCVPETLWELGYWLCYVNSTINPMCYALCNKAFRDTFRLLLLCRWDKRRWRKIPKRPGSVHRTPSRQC
Chain of D(2) dopamine receptor (Homo sapiens) (P14416 whole entry, looked up): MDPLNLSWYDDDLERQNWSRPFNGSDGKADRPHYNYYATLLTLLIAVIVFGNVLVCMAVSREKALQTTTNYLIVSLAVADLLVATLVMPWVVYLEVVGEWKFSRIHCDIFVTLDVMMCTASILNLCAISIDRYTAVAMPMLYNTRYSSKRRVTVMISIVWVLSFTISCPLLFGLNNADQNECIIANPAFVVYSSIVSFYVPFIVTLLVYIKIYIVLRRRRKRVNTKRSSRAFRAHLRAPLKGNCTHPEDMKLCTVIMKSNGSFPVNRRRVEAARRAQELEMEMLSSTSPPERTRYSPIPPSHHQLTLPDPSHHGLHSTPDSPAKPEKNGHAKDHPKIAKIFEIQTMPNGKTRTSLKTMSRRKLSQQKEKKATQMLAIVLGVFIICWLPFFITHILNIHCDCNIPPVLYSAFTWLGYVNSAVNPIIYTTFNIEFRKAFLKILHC
Chain of Beta-2 adrenergic receptor (Homo sapiens) (P07550 whole entry, looked up): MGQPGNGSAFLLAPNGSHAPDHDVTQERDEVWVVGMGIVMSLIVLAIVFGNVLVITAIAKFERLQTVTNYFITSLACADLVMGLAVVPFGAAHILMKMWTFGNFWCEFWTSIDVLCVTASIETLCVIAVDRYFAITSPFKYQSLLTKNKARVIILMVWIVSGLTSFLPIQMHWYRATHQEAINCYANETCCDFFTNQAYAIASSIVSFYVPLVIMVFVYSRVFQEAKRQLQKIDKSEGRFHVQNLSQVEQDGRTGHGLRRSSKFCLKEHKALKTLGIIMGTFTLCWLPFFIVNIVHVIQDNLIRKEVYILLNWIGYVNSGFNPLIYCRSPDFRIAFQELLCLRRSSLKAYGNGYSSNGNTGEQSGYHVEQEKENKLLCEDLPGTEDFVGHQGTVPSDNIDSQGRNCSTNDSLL
Chain of 5-hydroxytryptamine receptor 2A (Homo sapiens) (P28223 whole entry, looked up): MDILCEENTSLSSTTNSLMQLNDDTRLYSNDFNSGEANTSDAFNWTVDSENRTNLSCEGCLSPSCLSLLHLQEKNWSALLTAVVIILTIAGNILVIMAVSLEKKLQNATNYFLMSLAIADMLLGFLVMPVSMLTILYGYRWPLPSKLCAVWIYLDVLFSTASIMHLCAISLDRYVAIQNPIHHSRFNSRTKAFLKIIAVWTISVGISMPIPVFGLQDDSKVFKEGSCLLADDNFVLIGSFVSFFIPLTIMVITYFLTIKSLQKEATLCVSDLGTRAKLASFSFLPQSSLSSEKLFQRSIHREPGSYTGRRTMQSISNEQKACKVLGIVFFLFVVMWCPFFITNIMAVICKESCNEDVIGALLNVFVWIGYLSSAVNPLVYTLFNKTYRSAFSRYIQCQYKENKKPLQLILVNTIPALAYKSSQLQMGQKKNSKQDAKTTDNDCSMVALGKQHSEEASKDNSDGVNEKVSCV
Chain of Gonadotropin-releasing hormone receptor (Homo sapiens) (P30968 whole entry, looked up): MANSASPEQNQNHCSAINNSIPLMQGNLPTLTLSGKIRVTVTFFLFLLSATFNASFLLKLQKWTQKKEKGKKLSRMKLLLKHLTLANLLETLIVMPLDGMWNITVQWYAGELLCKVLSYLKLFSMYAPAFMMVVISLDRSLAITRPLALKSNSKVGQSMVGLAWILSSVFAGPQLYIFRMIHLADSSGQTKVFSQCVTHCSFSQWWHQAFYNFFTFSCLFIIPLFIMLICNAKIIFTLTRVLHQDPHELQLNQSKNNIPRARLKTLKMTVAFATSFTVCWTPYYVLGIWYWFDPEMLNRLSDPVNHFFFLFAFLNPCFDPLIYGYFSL
Chain of KiSS-1 receptor (Homo sapiens) (Q969F8 whole entry, looked up): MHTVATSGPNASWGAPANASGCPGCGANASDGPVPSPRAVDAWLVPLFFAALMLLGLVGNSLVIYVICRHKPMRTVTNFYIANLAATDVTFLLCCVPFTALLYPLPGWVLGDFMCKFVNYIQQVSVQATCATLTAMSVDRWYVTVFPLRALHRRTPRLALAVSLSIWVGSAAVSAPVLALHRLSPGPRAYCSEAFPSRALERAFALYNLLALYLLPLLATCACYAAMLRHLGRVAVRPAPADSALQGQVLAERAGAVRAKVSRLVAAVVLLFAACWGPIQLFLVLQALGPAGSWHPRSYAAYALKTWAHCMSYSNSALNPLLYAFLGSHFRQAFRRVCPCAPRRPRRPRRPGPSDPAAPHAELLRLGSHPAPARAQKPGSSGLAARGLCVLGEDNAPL

Take `O=C1c2ccccc2C(=O)C1C(=O)C(c1ccccc1)c1ccc(Cl)cc1` (stereo not drawn): the Potency in test [1] is 15.4 µM (active); in test [3] it was 17.4 µM (active); in test [9], 4.21 µM (active); in test [10], 49 µM (active). The Potency result in test [2], in test [4], in test [5], in test [6], in test [7] and in test [8] was “inactive” throughout. Besides, the Potency result in [11], in test [12], in test [13], in [14] and in [15] was “inactive” each time.

In the case of `N#Cc1ccc(N(CC(N)=O)CC(F)(F)F)cc1C(F)(F)F`, the Potency result in test [1], in test [2], in [3], in test [4], in test [5] and in test [6] was “inactive” throughout. Also, the Potency entry in test [16], in test [9], in test [10], in test [17], in test [11] and in [18] was “inactive” throughout. Moreover, the Potency result in test [12], in [13] and in test [15] was “inactive” throughout.

Take `CCN(CC)C(=S)[S-].CCN(CC)C(=S)[S-].[Zn+2]`: the Potency was 0.481 µM (active) in test [1]; 2.41 µM (active) in test [2]; 9.69 µM (active) in [3]; 19.3 µM (active) in test [19]; 1.61 µM (active) in test [7]; 4.54 µM (active) in test [20]. The Potency in test [10] was 19.3 µM (active); in test [11], 13.7 µM (active). In addition, the Potency entry in test [9], in test [17] and in test [15] was “inactive” in each case.

With `Oc1cc(Cl)c(Cl)c(Cl)c1Cl`, the Potency is 53.2 µM (active) in test [1], 53.2 µM (active) in [2], 17.8 µM (active) in test [16] and 17.8 µM (active) in [7]. Moreover, the Potency entry in test [3], in test [4], in test [5], in test [6], in [9] and in test [10] was “inactive” throughout. Also, the Potency entry in [11], in test [14] and in test [15] was “inactive” throughout.

Regarding `CCS(=O)(=O)CCSP(=O)(OC)OC`, the Potency entry in test [1], in test [3], in [19], in test [16], in [7] and in [8] was “inactive” throughout. Moreover, the Potency result in test [9], in test [10], in [17], in test [11], in test [18] and in [13] was “inactive” in each case. The Potency entry in [14] and in [15] was “inactive” throughout. Further, the Potency in test [2] is 61.1 µM (active).

Consider `CC(Cc1ccc(O)cc1)NCC(O)c1cc(O)cc(O)c1` (stereo not drawn), for which the Potency result in [1], in test [2], in test [19], in test [17], in [11] and in test [12] was “inactive” in each case. The Potency in [3] was 0.0338 µM (active); in test [15], 5.96 µM (active).

For the molecule `CNP(=O)(OC)Oc1ccc(C(C)(C)C)cc1Cl` (stereo not drawn), the Potency entry in [1], in test [3], in test [4], in test [16], in test [7] and in test [20] was “inactive” in each case. Further, the Potency result in [8], in test [9], in test [10], in test [17], in test [11] and in test [18] was “inactive” in each case. The Potency entry in test [12], in test [13], in [14] and in test [15] was “inactive” throughout. For the same molecule, the Potency is 48.6 µM (active) in test [2] and 3.24 µM (active) in [5].

Consider `NC(=O)C(Cl)(Cl)Cl`, for which the Potency entry in [1], in test [2], in [3], in test [19], in [16] and in test [7] was “inactive” in each case. Further, the Potency result in [20], in [10], in test [11], in test [18], in test [12] and in [14] was “inactive” each time. Also, the Potency entry in test [15] was “inactive”.

On to `C[N+]1(C)[C@@H]2CC[C@H]1CC(OC(=O)C(CO)c1ccccc1)C2` (stereo partly drawn), for which the Potency entry in test [1], in test [2], in test [3], in [4], in [5] and in [6] was “inactive” in each case. Moreover, the Potency result in test [16], in test [7], in test [20], in test [9], in test [11] and in [18] was “inactive” throughout. For the same molecule, the Potency result in test [12], in [13] and in test [15] was “inactive” in each case.
